Shown are actives, neighbours in structure and some others; about 32% of the full set was active somewhere.
PostGolgi yeast: growth inhibition of a yeast mutant, post-Golgi transport screen | post-Golgi transport phenotypic cell assay | inhibition, % at 10 µM | 98,000 tested, 0.9% active | AID 739;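 further: yeast cells grown in 1536-well plates; yeast grown about 18 h at 30C before absorbance read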
CYP2C19 inhib: inhibitors of human CYP2C19. P33261. CYP2C19 Supersomes, luciferin-H EGE luminescence, 30 min. inhibition, % at 5 µM. 96,000 tested, 21% active;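 active means CYP2C19 inhibition above a set limit at 5 µM in the primary screen, cut at about 50% in these data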;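 further: plate controls were negative control wells for no effect and 2.5 mM tranylcypromine positive control for full effect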
Target sequence (P33261 whole entry, looked up): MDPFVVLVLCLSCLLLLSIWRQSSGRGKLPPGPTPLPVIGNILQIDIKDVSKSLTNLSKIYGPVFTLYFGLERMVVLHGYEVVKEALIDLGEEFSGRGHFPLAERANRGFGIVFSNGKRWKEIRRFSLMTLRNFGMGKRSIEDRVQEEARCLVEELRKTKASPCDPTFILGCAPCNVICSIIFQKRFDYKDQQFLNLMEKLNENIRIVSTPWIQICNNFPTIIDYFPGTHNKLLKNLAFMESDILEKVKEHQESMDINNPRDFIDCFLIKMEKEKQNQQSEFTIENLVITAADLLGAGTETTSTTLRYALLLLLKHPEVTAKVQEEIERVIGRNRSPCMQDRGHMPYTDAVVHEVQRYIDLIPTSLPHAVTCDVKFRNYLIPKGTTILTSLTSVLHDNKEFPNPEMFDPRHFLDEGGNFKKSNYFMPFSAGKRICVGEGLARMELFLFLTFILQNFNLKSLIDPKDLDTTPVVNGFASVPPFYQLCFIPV
CYP2C9 act: activators of human CYP2C9; P11712; recombinant CYP2C9, luciferin-H conversion, luminescence; hits give high values; factor 1 = untreated enzyme, 0 = blocked; activation factor at 5 µM; 96,000 tested, 1.4% active; AID 1024;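 active means activation factor of 2 or more for CYP2C9 at a 5 µM dose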;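 further: 0 = sulfaphenazole-blocked wells and 1 = vehicle-only wells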
CYP2C19 act: activators of human cytochrome P450 2C19; recombinant CYP2C19, luciferin-H EGE luminescence; hits give high values; 0 = fully inhibited enzyme, 1 = untreated enzyme; activation factor at 5 µM; 96,000 tested, under 10 active;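 active means activation factor of at least 2 at 5 µM in the primary screen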;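 further: 0 = wells with 2.5 mM tranylcypromine and 1 = vehicle-only wells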
CYP2C9 inh: inhibitors of human CYP2C9. 96,000 tested, 20% active. CYP2C9 Supersomes, luciferin-H conversion, luminescence. inhibition, % at 5 µM;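 active means blocking of liver enzyme CYP2C9 beyond about 50% at 5 µM, limit read from the data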
PostGolgi ctrl: inhibits growth of the yeast control strain. efflux-deficient yeast background strain, growth absorbance A615, 16 h. inhibition, % at 10 µM. AID 738. 98,000 tested, 5% active
The depositor's hits bear a star; . = no result given. Unless noted, no stated cut-off is given here; in the data, active means inhibition above about 30%; inactive means the rest.

SMILES | PostGolgi yeast | CYP2C19 inhib | CYP2C9 act | CYP2C19 act | CYP2C9 inh | PostGolgi ctrl
COc1cc(C(=O)COC(=O)CNC(=O)C2CCCCC2)cc(OC)c1OC | -21.7 | 25.9 | 0.9 | 0.7 | 11.8 | -4.7
CCCCCCn1c(N2CCC(C(N)=O)CC2)nc2c1c(=O)n(C)c(=O)n2C | -6.5 | 5.0 | 1 | 0.9 | -4.0 | -5.5
O=C(CSc1oc(-c2ccc(F)cc2)nc1S(=O)(=O)c1ccccc1)NCC1CCCO1 (stereo not given) | -1.0 | . | . | . | . | 8.3
COc1ccc2ccc(Oc3ncccn3)cc2c1 | 2.5 | 35.6 | 1 | 0.6 | -1.9 | 0.8
O=C(CCC(=O)N1CCc2ccccc21)Nc1ccccc1 | -8.0 | 92.5* | 0.6 | 0.1 | 36.9 | -1.5
CCCOc1ccc(-c2nnc(-c3ccncc3)o2)cc1 | -17.0 | 99.4* | 0.1 | 0 | 89.1* | 1.0
CS(=O)(=O)N1CCC(C(=O)NCc2ccc(F)cc2Cl)CC1 | 11.3 | 1.6 | 1 | 1 | -4.6 | -1.7
COc1ccccc1CCNC(=O)c1ccoc1C | 18.0 | 82.7* | 0.7 | 0.2 | 32.7 | 5.4
Cc1sc(NC(=O)CSc2nnc(C)c(=O)[nH]2)c(C#N)c1C | -6.3 | 11.5 | 0 | 0.9 | 97.4* | 16.5
NCc1ccc(-c2nc3ccccc3o2)cc1 | . | 98.0* | 0.3 | 0 | 70.0* | .
COC(=O)c1[nH]c2ccc(C)cc2c1NC(=O)CN1CCN(c2ccc(F)cc2)CC1 | 16.5 | -4.8 | 1.1 | 1 | -9.7 | 7.7
Cc1cc(C)c2nc(N3CCC(C(=O)N4CCN(C(=O)c5ccco5)CC4)CC3)sc2c1 | -2.5 | 52.1* | 0.5 | 0.5 | 51.9* | 8.9
O=C1NC(c2ccccc2)=C(c2nc3ccccc3s2)C(c2ccccc2)N1 (stereo not given) | 2.0 | 71.2* | 0.1 | 0.3 | 91.0* | 22.7
O=C(CCn1nnc(-c2cccs2)n1)N1CCc2ccccc2C1 | -5.5 | 25.5 | 0.8 | 0.7 | 22.3 | 7.4
COc1ccc(-c2nc(Cn3c(SCc4cccc(F)c4)nc4ccncc43)c(C)o2)cc1OC | -8.0 | 73.2* | 0.1 | 0.3 | 89.0* | 3.0
CCN1C(=O)c2cccc3c(S(=O)(=O)Nc4ccccn4)ccc1c23 | 13.8 | 19.9 | 0.4 | 0.8 | 64.9* | 11.5
Cc1ccc(C(=O)Cn2c(N3CCOCC3)nc3c2c(=O)n(C)c(=O)n3C)cc1 | 1.1 | -11.1 | 0.5 | 1.1 | 54.5* | 6.0
COc1cc(C)ccc1S(=O)(=O)N1CCN(C23CC4CC(CC(C4)C2)C3)CC1 | 8.7 | -4.7 | 1.3 | 1 | -25.2 | 10.4
Cc1nnc2ccc(N3CCOCC3)nn12 | -8.0 | -19.3 | 0.9 | 1.2 | 10.2 | -1.4
CCc1nc(SCC(=O)c2ccc(Cl)s2)c2oc3ccccc3c2n1 | -2.5 | 41.5 | 0.3 | 0.6 | 75.0* | 22.4
COC(=O)c1[nH]c2ccc(C)cc2c1NC(=O)Nc1ccccc1OC | 8.6 | 41.8 | 0.5 | 0.6 | 48.8 | 1.4
CN(C)c1nc(SCc2ccccc2Cl)nc2c1CCCC2 | 58.7* | 79.8* | 0.8 | 0.2 | 21.0 | 36.4*
Cc1nc2ccccc2n1C1CC(=O)N(N(C)C)C1=O (stereo not given) | 15.0 | -2.4 | 0.9 | 1 | 8.9 | -4.0
O=C(Oc1ccccc1C(=O)Oc1ccccc1)c1ccco1 | -9.2 | 37.6 | 0.5 | 0.6 | 46.8 | 8.7
COc1cc(NC(=O)C2CCCCN2)ccc1OCC(C)C (stereo not given) | 12.7 | -11.2 | 1 | 1.1 | -3.8 | -11.9
SMILES | PostGolgi yeast | CYP2C19 inhib | CYP2C9 act | CYP2C19 act | CYP2C9 inh | PostGolgi ctrl
CCN(CCO)C(=O)CC(c1ccccc1)c1cc(Br)ccc1O (stereo not given) | -5.0 | . | . | . | . | 4.8
CC1CCCCN1C(=O)Cn1c(=O)n(C2CCCCC2)c(=O)c2ccccc21 (stereo not given) | 18.9 | 5.3 | 0.7 | 0.9 | 29.9 | 6.5
CC(C)NC(=O)CSc1nc(Cc2cccs2)nc2ccccc12 | 0.6 | 49.9 | 0.7 | 0.5 | 33.3 | 0.5
CC(C(=O)Nc1ccccc1)c1ccc(-c2ccccc2)c(F)c1 (stereo not given) | -8.2 | -12.1 | 1 | 1.1 | 4.3 | 2.7
CC(=O)N1CCCc2ccccc21 | -8.5 | 9.6 | 0.6 | 0.9 | 37.3 | -5.1
COC(=O)c1ccc(COc2ccccc2/C=N/NS(=O)(=O)c2ccccc2)cc1 | 1.0 | 7.2 | 0.8 | 0.9 | 23.1 | 25.1
O=C(CSc1nc2ccccc2[nH]1)Nc1ccccc1F | -0.3 | 63.7* | 0.2 | 0.4 | 83.5* | 1.9
COc1ccc(S(=O)(=O)NC2CCCC2)c(Cl)c1Cl | -24.2 | 97.8* | 0.5 | 0 | 54.3* | 11.7
Cc1ccc(C)c(OCCCCCn2ccnc2)c1 | 11.9 | 100.3* | 0 | 0 | 100.0* | 3.4
COc1cc2c(cc1OC)CN(CC(=O)Nc1ccc(C)cc1)CC2 | 8.1 | 64.7* | 0.4 | 0.4 | 59.8* | 17.1
COCCn1nnnc1C(C(C)C)N(Cc1cccnc1)Cc1cc2cc(OC)ccc2[nH]c1=O (stereo not given) | 5.0 | -15.1 | 1.3 | 1.2 | -29.4 | -2.3
COc1cccc(N(CC(=O)O)S(=O)(=O)c2ccccc2)c1 | -4.6 | -21.0 | 1.1 | 1.2 | -9.8 | 22.0
COc1ccccc1NC(=O)N(Cc1ccc2c(c1)OCO2)Cc1nc2ccccc2c(=O)[nH]1 | 23.9 | 2.7 | 1 | 1 | 0.2 | -5.5
COC(=O)c1c(N=CN(C)C)c(C#N)c2n1CCCC2 | 14.6 | 0.3 | 1.1 | 1 | -13.5 | 29.0
O=C(COc1ccccc1Br)c1ccc(O)cc1O | -1.6 | 65.8* | 0.4 | 0.3 | 62.2* | 18.4
CCN(CC)S(=O)(=O)c1ccc(Cl)c(C(=O)Nc2nnc(C)s2)c1 | . | -6.6 | 0.2 | 1.1 | 80.5* | .
COC(=O)c1nnn(CC(=O)Nc2cccc(Cl)c2C)c1C(=O)OC | -2.8 | 89.5* | 0.6 | 0.1 | 44.8 | 9.8
COC(=O)c1c(-c2ccc(Br)cc2)noc1N | -4.4 | 78.1* | 0.5 | 0.2 | 49.8 | 16.0
CC(=O)C(CC(=O)N1CCCc2ccccc21)C(=O)Nc1ccc(F)cc1 (stereo not given) | 0.8 | 71.3* | 0.7 | 0.3 | 33.0 | 9.0
Cc1cc2nnc(SCC(=O)OC(C)C)n2c2ccccc12 | -2.1 | 24.1 | 2.6* | 0.8 | -159.8 | 0.6
CCOC(=O)c1c(C)[nH]c(C(=O)OC/C(O)=C(\C#N)c2nc3ccccc3[nH]2)c1C | -5.1 | 58.1* | 0.2 | 0.4 | 81.4* | -13.9
COc1ccccc1C(=O)Nc1ccc(S(=O)(=O)N2CCCC2)cc1 | 8.7 | 8.6 | 0.8 | 0.9 | 15.9 | 5.7
O=C(NCC1CCCC(CNC(=O)N2CCc3ccccc32)C1)N1CCc2ccccc21 (stereo not given) | 8.8 | 86.4* | 0 | 0.1 | 98.6* | 27.0
CCOC(=O)c1ccc(NS(=O)(=O)CC)cc1 | -13.8 | 67.3* | 0.2 | 0.3 | 80.1* | 12.3
C=CCn1c(SCn2nnc3ccccc3c2=O)nc2scc(-c3cccs3)c2c1=O | -4.7 | 36.3 | 0.3 | 0.6 | 72.5* | 4.4
